# Columns and labels:
# Assay in all cases: DAPPL (digital affinity profiling via proximity ligation, sequencing); 10 mM Tris-HCl pH 7.5, 50 mM NaCl, 1 mM DTT, 4% glycerol, room temperature, 30 min; GST-TFs on glutathione beads, 16-mer random dsDNA library, 0.1% formaldehyde crosslink after washing; high values mean tight binding
# FEV = target: T1, FEV (Homo sapiens, UniProt Q99581 1-238); details: protein: recombinant; tags: N-terminal GST; dsDNA, one strand shown
# T1 sequence: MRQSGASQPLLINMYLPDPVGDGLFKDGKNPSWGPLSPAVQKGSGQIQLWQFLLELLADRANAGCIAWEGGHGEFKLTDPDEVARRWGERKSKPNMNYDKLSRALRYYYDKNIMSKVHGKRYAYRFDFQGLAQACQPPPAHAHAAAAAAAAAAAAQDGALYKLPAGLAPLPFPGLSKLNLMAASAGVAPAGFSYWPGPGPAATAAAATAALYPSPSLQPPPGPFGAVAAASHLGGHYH
# In short: (§1)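 Sequencing on an Illumina NextSeq500 followed washing, crosslinking with 0.1% formaldehyde, proximity ligation (BsaI/T4 ligase, 1 h, 37 °C) and PCR amplification of pools that had been incubated for 30 min at room temperature with 200 nmole of a random double-stranded 16-mer DNA library in Tris/NaCl/DTT/glycerol buffer. Each pool held DNA-barcoded human transcription factors, expressed in yeast as GST fusions and captured on glutathione beads, plus a tag-only sample. Binding signal is a hexamer's read frequency for a factor divided by its frequency in the tag-only sample.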
# ETV5 = ETV5 (Homo sapiens, UniProt P41161 1-510); details: protein: recombinant; tags: N-terminal GST; dsDNA, one strand shown
# In short: as §1
# HSF1 = HSF1 (Homo sapiens, UniProt Q00613 1-529); details: protein: recombinant; tags: N-terminal GST; chain copies: 3; dsDNA, one strand shown
# In short: as §1
# SPIC = target: T2, SPIC (Homo sapiens, UniProt Q8N5J4 1-248); details: protein: recombinant; tags: N-terminal GST; dsDNA, one strand shown
# T2 sequence: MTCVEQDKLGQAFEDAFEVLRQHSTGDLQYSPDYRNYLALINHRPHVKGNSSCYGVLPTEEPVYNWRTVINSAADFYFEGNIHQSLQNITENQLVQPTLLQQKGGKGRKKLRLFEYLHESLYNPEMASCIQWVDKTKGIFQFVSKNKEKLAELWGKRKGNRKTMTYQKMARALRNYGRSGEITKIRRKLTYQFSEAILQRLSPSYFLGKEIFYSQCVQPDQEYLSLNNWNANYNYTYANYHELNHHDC
# In short: as §1
# ELF4 = ELF4 (Homo sapiens, UniProt Q99607 1-663); details: protein: recombinant; tags: N-terminal GST; dsDNA, one strand shown
# In short: as §1
# ELK4 = target: T3, ELK4 (Homo sapiens, UniProt P28324-2 1-405); details: protein: recombinant; tags: N-terminal GST; dsDNA, one strand shown
# T3 sequence: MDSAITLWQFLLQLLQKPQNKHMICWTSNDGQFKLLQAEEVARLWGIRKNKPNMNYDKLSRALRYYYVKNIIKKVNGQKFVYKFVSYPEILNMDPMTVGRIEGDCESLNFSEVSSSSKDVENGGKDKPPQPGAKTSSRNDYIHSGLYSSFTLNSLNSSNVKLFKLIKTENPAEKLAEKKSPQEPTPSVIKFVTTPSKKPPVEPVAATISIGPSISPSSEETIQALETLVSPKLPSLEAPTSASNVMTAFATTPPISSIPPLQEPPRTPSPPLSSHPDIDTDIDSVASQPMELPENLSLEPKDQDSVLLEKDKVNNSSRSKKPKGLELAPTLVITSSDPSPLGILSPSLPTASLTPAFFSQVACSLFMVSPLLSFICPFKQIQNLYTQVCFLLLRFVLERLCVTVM
# In short: as §1
# ETV2 = target: T4, ETV2 (Homo sapiens, UniProt O00321 1-342); details: protein: recombinant; tags: N-terminal GST; dsDNA, one strand shown
# T4 sequence: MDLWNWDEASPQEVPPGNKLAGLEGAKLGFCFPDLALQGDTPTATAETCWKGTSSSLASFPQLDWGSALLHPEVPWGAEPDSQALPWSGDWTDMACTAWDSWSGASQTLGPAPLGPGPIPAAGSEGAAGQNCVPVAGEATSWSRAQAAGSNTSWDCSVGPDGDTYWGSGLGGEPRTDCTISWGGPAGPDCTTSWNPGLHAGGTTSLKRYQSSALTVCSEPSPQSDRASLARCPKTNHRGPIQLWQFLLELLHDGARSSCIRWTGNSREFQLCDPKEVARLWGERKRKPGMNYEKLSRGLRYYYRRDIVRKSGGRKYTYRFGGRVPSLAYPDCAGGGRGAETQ
# In short: as §1
# ELF3 = target: T5, ELF3 (Homo sapiens, UniProt P78545 1-371); details: protein: recombinant; tags: N-terminal GST; dsDNA, one strand shown
# T5 sequence: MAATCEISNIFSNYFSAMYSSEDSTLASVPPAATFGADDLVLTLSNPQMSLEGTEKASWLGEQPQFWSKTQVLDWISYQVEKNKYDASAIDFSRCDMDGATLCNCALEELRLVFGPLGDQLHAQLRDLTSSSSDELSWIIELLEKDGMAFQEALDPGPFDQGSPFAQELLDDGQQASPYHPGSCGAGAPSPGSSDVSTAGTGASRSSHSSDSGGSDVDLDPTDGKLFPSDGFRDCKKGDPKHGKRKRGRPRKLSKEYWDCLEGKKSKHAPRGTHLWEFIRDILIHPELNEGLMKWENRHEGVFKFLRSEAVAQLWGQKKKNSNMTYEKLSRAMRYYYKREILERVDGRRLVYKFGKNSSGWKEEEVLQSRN
# In short: as §1
# ETV1 = ETV1 (Homo sapiens, UniProt P50549 1-477); details: protein: recombinant; tags: N-terminal GST; dsDNA, one strand shown
# In short: as §1
# ERF = target: T6, ERF (Homo sapiens, UniProt P50548 1-548); details: protein: recombinant; tags: N-terminal GST; dsDNA, one strand shown
# T6 sequence: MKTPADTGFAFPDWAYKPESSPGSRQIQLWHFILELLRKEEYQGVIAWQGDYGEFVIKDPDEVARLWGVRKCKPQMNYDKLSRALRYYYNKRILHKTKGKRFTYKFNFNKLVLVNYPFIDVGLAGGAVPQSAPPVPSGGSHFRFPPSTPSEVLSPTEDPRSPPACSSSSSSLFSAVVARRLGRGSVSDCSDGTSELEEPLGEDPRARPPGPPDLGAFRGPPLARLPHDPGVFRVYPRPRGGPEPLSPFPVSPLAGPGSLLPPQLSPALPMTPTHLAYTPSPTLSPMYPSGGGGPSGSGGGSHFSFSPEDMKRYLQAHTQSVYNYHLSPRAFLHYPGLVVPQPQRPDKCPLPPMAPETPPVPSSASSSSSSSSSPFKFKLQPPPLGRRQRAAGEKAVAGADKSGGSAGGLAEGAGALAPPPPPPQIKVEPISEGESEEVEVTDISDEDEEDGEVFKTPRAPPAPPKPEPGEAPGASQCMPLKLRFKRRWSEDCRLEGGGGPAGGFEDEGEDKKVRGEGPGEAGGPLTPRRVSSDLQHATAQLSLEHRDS
# In short: as §1
# ETV3L = target: T7, ETV3L (Homo sapiens, UniProt Q6ZN32 1-361); details: protein: recombinant; tags: N-terminal GST; dsDNA, one strand shown
# T7 sequence: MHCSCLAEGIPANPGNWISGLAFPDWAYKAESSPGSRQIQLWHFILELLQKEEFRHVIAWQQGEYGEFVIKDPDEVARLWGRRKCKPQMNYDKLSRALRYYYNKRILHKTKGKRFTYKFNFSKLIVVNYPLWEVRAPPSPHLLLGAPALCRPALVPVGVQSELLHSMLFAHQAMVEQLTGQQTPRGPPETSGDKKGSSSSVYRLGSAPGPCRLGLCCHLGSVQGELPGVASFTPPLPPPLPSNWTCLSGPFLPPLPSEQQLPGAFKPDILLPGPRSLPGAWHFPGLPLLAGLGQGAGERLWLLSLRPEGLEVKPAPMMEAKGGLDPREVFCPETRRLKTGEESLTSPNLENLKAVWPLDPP
# In short: as §1
# ETS2 = target: T8, ETS2 (Homo sapiens, UniProt P15036 1-469); details: protein: recombinant; tags: N-terminal GST; dsDNA, one strand shown
# T8 sequence: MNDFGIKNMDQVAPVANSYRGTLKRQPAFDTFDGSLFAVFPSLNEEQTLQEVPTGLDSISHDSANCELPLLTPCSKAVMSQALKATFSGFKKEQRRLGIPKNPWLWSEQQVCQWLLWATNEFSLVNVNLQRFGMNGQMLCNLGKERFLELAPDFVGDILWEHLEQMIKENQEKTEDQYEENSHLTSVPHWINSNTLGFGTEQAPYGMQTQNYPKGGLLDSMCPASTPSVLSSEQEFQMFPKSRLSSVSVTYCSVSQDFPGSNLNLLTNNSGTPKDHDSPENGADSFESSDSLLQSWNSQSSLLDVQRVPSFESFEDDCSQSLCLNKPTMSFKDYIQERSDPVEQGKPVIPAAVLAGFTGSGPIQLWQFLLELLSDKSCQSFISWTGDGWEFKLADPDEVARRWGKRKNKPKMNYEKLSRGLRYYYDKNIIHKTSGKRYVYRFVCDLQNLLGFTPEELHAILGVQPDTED
# In short: as §1
# SPDEF = target: T9, SPDEF (Homo sapiens, UniProt O95238 1-335); details: protein: recombinant; tags: N-terminal GST; dsDNA, one strand shown
# T9 sequence: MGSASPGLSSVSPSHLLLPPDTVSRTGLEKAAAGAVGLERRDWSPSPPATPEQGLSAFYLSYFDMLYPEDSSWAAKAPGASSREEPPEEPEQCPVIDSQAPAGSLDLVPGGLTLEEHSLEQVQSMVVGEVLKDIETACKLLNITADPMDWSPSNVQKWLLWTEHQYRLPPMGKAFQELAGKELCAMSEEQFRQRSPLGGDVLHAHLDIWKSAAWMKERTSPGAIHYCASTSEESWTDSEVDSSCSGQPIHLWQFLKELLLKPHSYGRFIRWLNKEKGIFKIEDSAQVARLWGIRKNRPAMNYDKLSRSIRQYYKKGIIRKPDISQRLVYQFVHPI
# In short: as §1
# ETV7 = target: T10, ETV7 (Homo sapiens, UniProt Q9Y603 1-341); details: protein: recombinant; tags: N-terminal GST; dsDNA, one strand shown
# T10 sequence: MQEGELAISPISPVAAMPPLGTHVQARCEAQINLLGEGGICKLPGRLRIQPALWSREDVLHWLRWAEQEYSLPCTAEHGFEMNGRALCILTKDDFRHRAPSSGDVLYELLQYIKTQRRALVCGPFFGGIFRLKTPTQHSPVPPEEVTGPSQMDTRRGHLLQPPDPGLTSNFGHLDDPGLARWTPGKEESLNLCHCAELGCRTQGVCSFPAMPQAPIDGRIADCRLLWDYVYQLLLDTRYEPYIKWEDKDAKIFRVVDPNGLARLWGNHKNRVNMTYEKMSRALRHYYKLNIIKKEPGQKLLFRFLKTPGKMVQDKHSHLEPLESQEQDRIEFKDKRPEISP
# In short: as §1
# ELF5 = target: T11, ELF5 (Homo sapiens, UniProt Q9UKW6-2 1-255); details: protein: recombinant; tags: N-terminal GST; dsDNA, one strand shown
# T11 sequence: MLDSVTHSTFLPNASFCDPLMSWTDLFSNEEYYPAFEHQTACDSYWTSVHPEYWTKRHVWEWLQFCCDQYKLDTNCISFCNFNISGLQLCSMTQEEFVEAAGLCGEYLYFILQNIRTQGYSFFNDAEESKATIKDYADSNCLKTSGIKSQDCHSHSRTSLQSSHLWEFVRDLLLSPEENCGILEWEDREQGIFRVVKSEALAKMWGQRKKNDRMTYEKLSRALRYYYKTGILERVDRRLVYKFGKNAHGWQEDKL
# In short: as §1
# ETV3 = target: T12, ETV3 (Homo sapiens, UniProt P41162-2 1-143); details: protein: recombinant; tags: N-terminal GST; dsDNA, one strand shown
# T12 sequence: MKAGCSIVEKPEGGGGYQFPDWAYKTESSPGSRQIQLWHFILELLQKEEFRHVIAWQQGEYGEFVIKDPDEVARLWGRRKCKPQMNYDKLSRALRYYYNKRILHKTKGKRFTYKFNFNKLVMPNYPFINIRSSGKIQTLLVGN
# In short: as §1
# ETV6 = ETV6 (Homo sapiens, UniProt P41212 1-452); details: protein: recombinant; tags: N-terminal GST; dsDNA, one strand shown
# In short: as §1
# Sequence of ETV1 (P50549 whole entry): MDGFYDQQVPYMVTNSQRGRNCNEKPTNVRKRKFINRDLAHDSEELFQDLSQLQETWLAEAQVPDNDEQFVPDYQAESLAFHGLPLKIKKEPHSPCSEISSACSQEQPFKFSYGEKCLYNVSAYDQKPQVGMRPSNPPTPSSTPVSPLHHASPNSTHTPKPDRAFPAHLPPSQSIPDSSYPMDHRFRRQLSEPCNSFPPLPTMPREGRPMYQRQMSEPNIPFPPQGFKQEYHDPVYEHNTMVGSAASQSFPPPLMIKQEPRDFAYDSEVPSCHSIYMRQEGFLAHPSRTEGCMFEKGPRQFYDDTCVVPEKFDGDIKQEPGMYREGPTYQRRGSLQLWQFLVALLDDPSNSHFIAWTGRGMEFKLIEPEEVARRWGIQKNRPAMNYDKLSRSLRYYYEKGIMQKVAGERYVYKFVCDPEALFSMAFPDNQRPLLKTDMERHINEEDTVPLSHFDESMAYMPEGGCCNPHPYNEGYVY
# Sequence of HSF1 (Q00613 whole entry): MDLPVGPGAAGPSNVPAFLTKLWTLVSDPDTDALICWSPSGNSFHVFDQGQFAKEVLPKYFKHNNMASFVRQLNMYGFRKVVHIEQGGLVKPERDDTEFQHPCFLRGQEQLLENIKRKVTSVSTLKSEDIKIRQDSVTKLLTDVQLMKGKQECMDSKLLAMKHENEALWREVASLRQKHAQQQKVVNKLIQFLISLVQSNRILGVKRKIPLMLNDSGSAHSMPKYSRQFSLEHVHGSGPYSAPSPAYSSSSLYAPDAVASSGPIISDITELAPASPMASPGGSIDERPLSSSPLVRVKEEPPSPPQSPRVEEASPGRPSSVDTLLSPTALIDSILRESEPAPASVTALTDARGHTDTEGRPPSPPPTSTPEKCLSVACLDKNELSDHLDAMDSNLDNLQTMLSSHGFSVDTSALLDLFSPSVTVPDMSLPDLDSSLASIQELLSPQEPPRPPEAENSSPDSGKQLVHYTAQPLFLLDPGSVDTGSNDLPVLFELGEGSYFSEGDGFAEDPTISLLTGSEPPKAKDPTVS
# Sequence of ETV6 (P41212 whole entry): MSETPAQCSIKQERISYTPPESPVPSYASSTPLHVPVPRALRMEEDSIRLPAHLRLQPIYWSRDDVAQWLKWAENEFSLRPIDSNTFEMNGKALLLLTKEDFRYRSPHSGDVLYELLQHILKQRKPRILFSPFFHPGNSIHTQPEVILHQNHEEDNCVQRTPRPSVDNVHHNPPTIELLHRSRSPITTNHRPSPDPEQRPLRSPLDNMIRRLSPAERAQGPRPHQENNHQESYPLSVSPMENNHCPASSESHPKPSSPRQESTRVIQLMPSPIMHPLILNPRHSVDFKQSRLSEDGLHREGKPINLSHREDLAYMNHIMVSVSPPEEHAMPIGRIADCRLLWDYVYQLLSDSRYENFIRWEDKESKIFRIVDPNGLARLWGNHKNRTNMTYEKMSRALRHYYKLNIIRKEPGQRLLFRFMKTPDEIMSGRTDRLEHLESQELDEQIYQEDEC
# Sequence of ETV5 (P41161 whole entry): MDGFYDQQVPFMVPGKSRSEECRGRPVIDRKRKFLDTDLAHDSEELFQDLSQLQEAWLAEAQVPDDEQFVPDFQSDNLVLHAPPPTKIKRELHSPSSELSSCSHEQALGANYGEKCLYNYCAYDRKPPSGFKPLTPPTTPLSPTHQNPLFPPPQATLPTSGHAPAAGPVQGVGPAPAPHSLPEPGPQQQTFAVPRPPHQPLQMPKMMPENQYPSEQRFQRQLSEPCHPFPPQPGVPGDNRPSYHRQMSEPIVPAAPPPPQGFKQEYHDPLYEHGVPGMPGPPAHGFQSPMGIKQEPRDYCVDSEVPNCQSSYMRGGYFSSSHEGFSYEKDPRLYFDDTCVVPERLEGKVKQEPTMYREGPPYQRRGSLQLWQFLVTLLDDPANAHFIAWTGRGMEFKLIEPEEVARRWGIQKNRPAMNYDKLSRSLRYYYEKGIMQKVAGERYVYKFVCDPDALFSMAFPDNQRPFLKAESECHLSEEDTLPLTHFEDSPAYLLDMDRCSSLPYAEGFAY
# Sequence of ELF4 (Q99607 whole entry): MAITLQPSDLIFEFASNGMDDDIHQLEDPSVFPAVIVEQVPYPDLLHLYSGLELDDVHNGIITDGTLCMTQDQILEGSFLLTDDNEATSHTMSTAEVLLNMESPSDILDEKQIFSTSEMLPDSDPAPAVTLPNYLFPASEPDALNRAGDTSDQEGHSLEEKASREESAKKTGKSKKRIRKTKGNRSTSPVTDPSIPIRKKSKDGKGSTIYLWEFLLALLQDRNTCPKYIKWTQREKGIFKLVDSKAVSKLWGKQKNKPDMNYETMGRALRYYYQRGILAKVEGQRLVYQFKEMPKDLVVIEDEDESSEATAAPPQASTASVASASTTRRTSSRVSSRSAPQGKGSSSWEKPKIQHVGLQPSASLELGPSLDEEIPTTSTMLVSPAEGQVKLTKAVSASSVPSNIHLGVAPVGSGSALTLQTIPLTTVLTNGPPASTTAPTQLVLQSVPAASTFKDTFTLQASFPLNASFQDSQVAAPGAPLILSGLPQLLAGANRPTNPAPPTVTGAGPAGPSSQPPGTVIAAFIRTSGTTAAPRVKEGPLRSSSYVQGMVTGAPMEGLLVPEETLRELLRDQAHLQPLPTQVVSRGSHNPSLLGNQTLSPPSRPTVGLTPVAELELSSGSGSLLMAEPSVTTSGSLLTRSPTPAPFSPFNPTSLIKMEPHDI
sequence,measurement,setting,value
ATGTGG,binding signal,FEV,"1.2 fold enrichment (6-mer frequency, TF over GST control)"
same,binding signal,ETV5,"1.09 fold enrichment (6-mer frequency, TF over GST control)"
same,binding signal,HSF1,"1.04 fold enrichment (6-mer frequency, TF over GST control)"
same,binding signal,SPIC,"1.18 fold enrichment (6-mer frequency, TF over GST control)"
same,binding signal,ELF4,"1.15 fold enrichment (6-mer frequency, TF over GST control)"
same,binding signal,ELK4,"1.27 fold enrichment (6-mer frequency, TF over GST control)"
same,binding signal,ETV2,"1.28 fold enrichment (6-mer frequency, TF over GST control)"
same,binding signal,ELF3,"1.26 fold enrichment (6-mer frequency, TF over GST control)"
same,binding signal,ETV1,"1.12 fold enrichment (6-mer frequency, TF over GST control)"
same,binding signal,ERF,"1.15 fold enrichment (6-mer frequency, TF over GST control)"
same,binding signal,ETV3L,"1.16 fold enrichment (6-mer frequency, TF over GST control)"
same,binding signal,ETS2,"1.18 fold enrichment (6-mer frequency, TF over GST control)"
same,binding signal,SPDEF,"1.05 fold enrichment (6-mer frequency, TF over GST control)"
same,binding signal,ETV7,"1.08 fold enrichment (6-mer frequency, TF over GST control)"
same,binding signal,ELF5,"1.15 fold enrichment (6-mer frequency, TF over GST control)"
same,binding signal,ETV3,"1.19 fold enrichment (6-mer frequency, TF over GST control)"
same,binding signal,ETV6,"1.2 fold enrichment (6-mer frequency, TF over GST control)"
